This note sets out measurements from PubChem BioAssay.

The nature of experiment [1]: inhibitors of TNFa-induced NFkB p65 translocation, primary screen, imaging, HUVEC, MLSMR starter and 10KST1 sets (AID 438;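 active = inhibition above 20% together with a positive visual image hit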;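 note: compound added about 3h40 before a 20 min TNFalpha stimulation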;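 for inhibition: signal is the nuclear over cytoplasmic p65 intensity ratio per well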). Particulars: HUVEC TNFa-induced p65 nuclear translocation; cell count: measured here: nuclei count (cytotoxicity indicator), at 2.08 µM; inhibition: at 2 µM, stronger effect = higher value, 0% TNFa-plus-vehicle, 100% no-TNFa wells.
The nature of experiment [2]: reduction of polyQ htt aggregates in cells – imaging, exon1htt(103Q)mCFP cells, high-content imaging, primary screen (AID 483;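 active = visual image review flags a hit and inhibition of aggregation exceeds 20%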;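 note: compound exposure lasted 3 days before fixation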;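 for nuclei count: percent of the per-plate median nuclei count of sample wells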). To be noted: exon1htt(103Q)mCFP cell line, aggregate imaging, at 2 µM; inhibition of aggregation: stronger effect = higher value; nuclei count: measured here: cell count, toxicity.
The nature of experiment [3]: endothelial E-selectin expression blockers – imaging, HUVEC, immunofluorescence, MLSMR starter and 10KST1 sets, primary screen (AID 487;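 active = visually confirmed hit in the image check and inhibition above 20%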;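 for inhibition: signal is fraction of cell area covered by stained E-selectin grains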;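 for nuclei count: 100% = median nuclei count of all wells on the same plate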). To be noted: HUVEC TNFalpha-induced E-selectin immunofluorescence imaging, at 2 µM; inhibition: stronger effect = higher value; nuclei count: measured here: cell number, toxicity.
A short description of experiment [4]: Primary imaging screen for DUSP6 inhibitors that restore phospho-Erk in transfected HeLa cells, chemical complementation (AID 609;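 active = compounds giving at least 50% inhibition in the cell-based MKP-3 phosphatase rescue imaging test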;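 for inhibition: phospho-Erk level distribution per well compared with pooled transfected vehicle control wells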). To be noted: HeLa MKP-3 transfected, phospho-Erk imaging KS statistic, at 10 µM, cells stimulated with TPA for 15 min.
The target of experiment [5] is Dual specificity protein phosphatase 6 (Homo sapiens) (UniProt Q16828). Described as above. To be noted: HeLa MKP-3 transfected, phospho-Erk imaging KS statistic; at 10 µM; stronger effect = higher value; cells stimulated with TPA for 15 min.
Sequence of Dual specificity protein phosphatase 6 (Homo sapiens) (Q16828 whole entry, looked up): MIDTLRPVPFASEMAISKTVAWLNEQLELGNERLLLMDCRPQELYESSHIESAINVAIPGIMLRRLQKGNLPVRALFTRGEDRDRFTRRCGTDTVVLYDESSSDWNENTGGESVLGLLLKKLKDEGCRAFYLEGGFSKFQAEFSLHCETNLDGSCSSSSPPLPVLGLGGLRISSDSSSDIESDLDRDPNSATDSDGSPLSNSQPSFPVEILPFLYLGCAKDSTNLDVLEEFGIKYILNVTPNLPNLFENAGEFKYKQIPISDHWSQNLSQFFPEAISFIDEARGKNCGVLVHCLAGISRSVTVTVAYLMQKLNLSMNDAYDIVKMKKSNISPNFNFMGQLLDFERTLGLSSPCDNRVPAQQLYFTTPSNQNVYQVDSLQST
Experiment [6] concerns the target Voltage-gated potassium channel subunit beta-2 (Rattus norvegicus) (UniProt P62483). Kind of experiment: inhibitors of rat Kvbeta2 reductase activity – biochemical, NADPH fluorescence, primary screen (AID 622;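 active = fluorescence slope higher than the sample average by over 3 SD, cut at about -0.22 in these data, passing the limit was not always enough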;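 note: slope of raw intensity against log time taken from 70 to 1610 s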). To be noted: recombinant KvBeta, 4-cyanobenzaldehyde reduction, at 10 µM, stronger effect = higher value.
For experiment [7] the target is unchanged. The experiment can be described thus: enhancers of rat Kvbeta2 NADPH turnover – biochemical, NADPH fluorescence, primary screen (AID 623;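 active = NADPH fluorescence slope more negative than the mean of all samples by about 3 SD, 99.7% confidence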;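 note: fluorescence intensity change per second fitted from 20 to 320 s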). Particulars: Recombinant KvBeta, NADPH fluorescence decrease slope, 10 min; at 10 µM; stronger effect = lower value.
The target of experiment [8] is Alpha-2C adrenergic receptor (Homo sapiens) (UniProt P18825). Kind of experiment: compounds altering alpha2C-coupled GIRK flux – cell-based, HEK293 alpha2C/GIRK1/2, thallium flux, primary screen (AID 624;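 active = fluorescence slope after compound addition differing from the mean of all screened samples at 99.7% confidence, in either direction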;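 note: slope of fluorescence ratio to pre-addition baseline per second over 15 to 24 s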). To be noted: thallium flux BTC fluorescence, at 10 µM, actives lie on both sides.
Sequence of Alpha-2C adrenergic receptor (Homo sapiens) (P18825 whole entry, looked up): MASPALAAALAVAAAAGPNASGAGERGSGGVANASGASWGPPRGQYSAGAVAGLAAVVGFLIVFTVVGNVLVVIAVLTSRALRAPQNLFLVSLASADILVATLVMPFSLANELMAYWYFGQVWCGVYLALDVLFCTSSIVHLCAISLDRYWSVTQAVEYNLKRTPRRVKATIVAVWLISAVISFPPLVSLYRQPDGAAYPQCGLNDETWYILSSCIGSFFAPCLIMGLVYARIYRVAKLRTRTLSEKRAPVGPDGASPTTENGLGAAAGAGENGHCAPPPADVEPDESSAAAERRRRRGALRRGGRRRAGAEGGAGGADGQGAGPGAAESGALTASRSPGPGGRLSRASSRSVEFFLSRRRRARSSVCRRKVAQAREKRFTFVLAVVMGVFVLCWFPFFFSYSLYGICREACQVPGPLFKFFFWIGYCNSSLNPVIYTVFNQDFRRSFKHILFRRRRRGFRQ
Experiment [9] concerns the target Muscarinic acetylcholine receptor M4 (Homo sapiens) (UniProt P08173). Kind of experiment: M4-linked GIRK flux change, two-sided – cell-based, HEK293 M4/GIRK, thallium flux, BTC-AM, M4 allosteric agonist project, primary screen (AID 625;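 active = fluorescence slope after compound addition differing from the mean of all tested samples at 99.7% confidence, mostly higher but some lower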;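 note: thallium influx through GIRK channels coupled to M4 in HEK293 cells with BTC-AM dye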). To be noted: at 10 µM, actives lie on both sides.
A short description of experiment [10]: inhibitors of larval lipid processing in zebrafish, primary screen, whole organism, PED6 fluorescence, gall bladder and intestine (AID 686;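 active = a full or partial loss of lipid-probe fluorescence in the fish gall bladder, intestine or both, judged by eye; inactive = no fluorescence loss, or compound toxic to the fish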;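 note: larvae 5 to 7 days old with five fish per well; signal comes from phospholipase A2 cleavage of quenched PED6 carried via bile; overnight exposure to compound and PED6 before scoring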). Particulars: Zebrafish larvae PED6 lipid processing, fluorescence scoring; screened at 20 µM (by protocol).
A short description of experiment [11]: loss of swimming-algae plug formation – whole organism, Chlamydomonas reinhardtii, WT vs cilia-less mutant, absorbance, 96-well, primary screen (AID 463189).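 Note: 0% = wild type cc124 cells in DMSO and 100% = ciliumless bld1 mutant cells.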 Particulars: Chlamydomonas reinhardtii gravitaxis, OD600 absorbance, 2 days; at 10 µM; stronger effect = higher value.
Experiment [12] in a line: blockers of RIG-like receptor reporter activation – cell-based, Sendai virus stimulus, luciferase, 10K MLSCN set, TLR/RLR signaling modifier project, primary screen (AID 602276;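 active = inhibition at or above 50% at 10 µM; inactive = inhibition below 50%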;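 note: firefly luciferase from ISG56 promoter only with Renilla not read in this screen; 0% = Sendai virus plus DMSO and 100% = medium plus DMSO without virus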). To be noted: HEK293 RL24 IRF3 luciferase reporter, at 10 µM, stronger effect = higher value.
A short description of experiment [13]: TLR3 IRF3 reporter activation blockers – cell-based, poly I:C stimulus, luciferase, 10K MLSCN set, primary screen (AID 602277;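 active = inhibition of the reporter signal at or above 50%; inactive = inhibition below 50%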). To be noted: HEK293-TLR3 RL24 IRF3 luciferase reporter, at 10 µM, stronger effect = higher value.
Where [14] appears, read: measured here: cell density z-score.
[15] abbreviates: measured here: nuclear c-Myc green intensity z-score.
Setting [16] is: measured here: nuclear pErk red intensity z-score, stronger effect = higher value.

Several values for one entry are separate records, joined by “and”; a condition that tells them apart may be missing. Identical values can stand only once. Activity calls are given as the source filed them.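 Rule for the calls, unless noted: active = inhibition at or above 50% relative to wild type and mutant plate controls; inactive = inhibition below 50%.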

Sequence of Voltage-gated potassium channel subunit beta-2 (Rattus norvegicus) (P62483 whole entry, looked up): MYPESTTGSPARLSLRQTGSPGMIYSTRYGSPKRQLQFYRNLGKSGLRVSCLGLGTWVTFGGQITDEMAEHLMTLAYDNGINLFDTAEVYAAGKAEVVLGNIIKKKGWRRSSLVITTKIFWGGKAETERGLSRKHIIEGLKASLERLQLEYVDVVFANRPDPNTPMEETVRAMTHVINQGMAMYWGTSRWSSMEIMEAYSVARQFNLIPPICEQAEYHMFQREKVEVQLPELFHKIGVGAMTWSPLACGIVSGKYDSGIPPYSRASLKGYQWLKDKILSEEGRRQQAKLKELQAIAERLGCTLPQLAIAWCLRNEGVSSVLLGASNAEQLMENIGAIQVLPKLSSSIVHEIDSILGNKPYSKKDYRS
Sequence of Muscarinic acetylcholine receptor M4 (Homo sapiens) (P08173 whole entry, looked up): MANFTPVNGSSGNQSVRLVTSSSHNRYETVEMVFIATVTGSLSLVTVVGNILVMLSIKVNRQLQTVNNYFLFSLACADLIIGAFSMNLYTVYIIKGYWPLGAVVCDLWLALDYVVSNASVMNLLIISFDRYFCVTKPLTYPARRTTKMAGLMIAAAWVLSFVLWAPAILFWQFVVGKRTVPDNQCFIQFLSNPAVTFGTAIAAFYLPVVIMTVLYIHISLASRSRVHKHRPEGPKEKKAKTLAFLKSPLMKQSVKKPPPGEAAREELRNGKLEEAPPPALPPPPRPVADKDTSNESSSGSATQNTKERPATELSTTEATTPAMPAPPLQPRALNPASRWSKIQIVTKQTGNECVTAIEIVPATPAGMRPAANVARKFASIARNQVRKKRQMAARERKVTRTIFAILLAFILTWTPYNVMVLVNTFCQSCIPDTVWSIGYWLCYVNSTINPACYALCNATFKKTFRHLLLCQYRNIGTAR

For `CCCCCC1CC(CC#CCN2CCOCC2)C(=O)O1` (configuration not stated), the cell count in experiment [1] was 620. Moreover, the inhibition is -2.8% (inactive) in experiment [1]; -6.1% (inactive) in experiment [3]; 3.49% (inactive) in experiment [5]; -4.86% (inactive) in [11]; -1.94% (inactive) in experiment [12]; 10.9% (inactive) in experiment [13]. In [2], the inhibition of aggregation was 10.5% (inactive). Besides, the nuclei count was determined as 90.2% in [2] and 128% in experiment [3]. Also, the z-score in experiment [4] (setting [14]) was 0.645; in experiment [4] (setting [15]), -0.292; in [4] (setting [16]), 0.592. The fluorescence slope was -0.452 (inactive) in experiment [6] and 0.00481 (inactive) in experiment [9]. Also, the NADPH fluorescence slope in [7] was -4.2e-05 (inactive). Also, the slope in experiment [8] was 0.00528 (inactive). The compound was classed as inactive in [10].
Take `Cn1c(/C(C#N)=C/Nc2ccccn2)nc2ccccc21`: the cell count in experiment [1] is 346. In addition, the inhibition is 4.3% (inactive) in [1]; -44% (inactive) in [3]; 5.26% (inactive) in [5]; 2.14% (inactive) in experiment [11]; -13.3% (inactive) in experiment [12]; -19.7% (inactive) in [13]. Besides, in experiment [2], the inhibition of aggregation was -16.9% (inactive). Moreover, the nuclei count in [2] came to 88.4%; in experiment [3], 135%. Further, the z-score is -0.331 in experiment [4] (setting [14]), -0.988 in experiment [4] (setting [15]) and 1.63 in experiment [4] (setting [16]). The fluorescence slope in experiment [6] was -0.224 (inactive). Further, in [7], the NADPH fluorescence slope is -0.000107 (inactive). The slope in experiment [8] was 0.00613 (inactive).
For the compound `CCN(CC)C(=O)c1ccc(O)c(OC)c1`, in experiment [1], the cell count turned out to be 502. Moreover, the inhibition in [1] is -11.1% (inactive); in [3], -54.9% (inactive); in [5], 8% (inactive); in [11], 4.81% (inactive) and 9.44% (inactive); in experiment [12] it was -6.3% (inactive); in [13], 27.6% (inactive). For the same compound, in experiment [2], the inhibition of aggregation was 8.7% (inactive). Further, the nuclei count in experiment [2] is 92.4%; in experiment [3], 125%. For the same compound, the z-score in [4] (setting [14]) was 0.597; in [4] (setting [15]), 0.258; in [4] (setting [16]), -0.513. The fluorescence slope in experiment [6] is -0.5 (inactive). The NADPH fluorescence slope in experiment [7] is -7.4e-05 (inactive). The slope in [8] is 0.00537 (inactive).
For `CCCCC(=O)O[C@H]1CC[C@H]2[C@@H]3CCc4cc(O)ccc4[C@H]3CC[C@]12C`, the cell count in [1] is 524. Also, the inhibition in experiment [1] is -3.1% (inactive); in [3], -104% (inactive); in experiment [5], -0.828% (inactive); in experiment [11], 22.7% (inactive); in experiment [12], 16.8% (inactive); in experiment [13], 40.4% (inactive). For the same compound, the inhibition of aggregation in experiment [2] is 7% (inactive). The values for the nuclei count in experiment [2] and in experiment [3] were 88.9% and 131%, respectively. Further, the z-score was -0.577 in [4] (setting [14]), -1.69 in [4] (setting [15]) and -0.657 in experiment [4] (setting [16]). In addition, in experiment [6], the fluorescence slope is -0.453 (inactive). In experiment [7], the NADPH fluorescence slope was -3e-05 (inactive). Also, the slope in [8] is 0.00721 (inactive).
As to `CC(C)OC(=O)C(C)(C)Oc1ccc(C(=O)c2ccc(Cl)cc2)cc1`, the cell count in experiment [1] is 484. In addition, the inhibition in experiment [1] was -9% (inactive); in experiment [3], -10.1% (inactive); in experiment [5] it was -8.38% (inactive); in experiment [11] it was -3.15% (inactive) and 23.4% (inactive); in experiment [12], -6.93% (inactive); in experiment [13], 18.9% (inactive). For the same compound, in experiment [2], the inhibition of aggregation was 28.8% (inactive). In addition, the figures for the nuclei count in experiment [2] and in experiment [3] were 89.5% and 97.2%, respectively. Moreover, the values for the z-score in experiment [4] (setting [14]), in [4] (setting [15]) and in [4] (setting [16]) were 0.497, -1.12 and 0.95, respectively. The fluorescence slope in [6] is -0.446 (inactive). For the same compound, in experiment [7], the NADPH fluorescence slope was 1.6e-05 (inactive). Besides, the slope in experiment [8] is 0.00465 (inactive).
